Conditions in all cases: mRNA level, 48 h; actives raise or lower the signal
Read-out in assay [1]: Cytochrome P450 7A1 (Homo sapiens) (UniProt P22680)
In words: LTEA_HepaRG_CYP7A1: Life Technologies and Expression Analysis (LTEA) Assay for Cytochrome P450 7A1 (CYP7A1) using HepaRG (AID 2283496). Put shortly: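 HepaRG, 48 h exposure, 8-pt half-log series from 100 uM, 0.5% DMSO vehicle, duplicates. Readout: TaqMan qRT-PCR mRNA vs three housekeeping genes; bidirectional curve fit against DMSO baseline.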

Read-out in assay [2]: Glutathione S-Transferase (GSTA2), GSTA2 (gene 2939)
As to the kind of experiment: LTEA_HepaRG_GSTA2: Life Technologies and Expression Analysis (LTEA) Assay for Glutathione S-Transferase (GSTA2) using HepaRG (AID 2283497). In outline: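 GSTA2 transcript levels came from Fluidigm TaqMan qRT-PCR normalized to three housekeeping genes, fitted in both directions against DMSO. HepaRG cultures received chemicals for 48 h in serum-free induction medium (0.5% DMSO), 8 half-log concentrations up to 100 uM, duplicate.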

Read-out in assay [3]: Glutamate-cysteine ligase catalytic (GCLC), GCLC (gene 2729)
In words: LTEA_HepaRG_GCLC: Life Technologies and Expression Analysis (LTEA) Assay for Glutamate-cysteine ligase catalytic (GCLC) using HepaRG (AID 2283498). In outline: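 Expression by TaqMan qRT-PCR, normalized to three housekeeping genes (ACTB, GAPDH, POLR2A), with up- or down-regulation fitted against DMSO. HepaRG cells dosed in duplicate for 48 h with 8 half-log concentrations up to 100 uM, vehicle 0.5% DMSO.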

Read-out in assay [4]: growth arrest and DNA damage 45 (GADD45G), GADD45G (gene 10912)
As to the kind of experiment: LTEA_HepaRG_GADD45G: Life Technologies and Expression Analysis (LTEA) Assay for growth arrest and DNA damage 45 (GADD45G) using HepaRG (AID 2283499). Put shortly:
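Human hepatic HepaRG line treated 48 h with chemicals (eight concentrations, half-log steps from 100 uM); transcript induction or repression of GADD45G scored by qRT-PCR versus DMSO vehicle.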

Read-out in assay [5]: Glutamate-cysteine ligase regulatory (GCLM), GCLM (gene 2730)
In words: LTEA_HepaRG_GCLM: Life Technologies and Expression Analysis (LTEA) Assay for Glutamate-cysteine ligase regulatory (GCLM) using HepaRG (AID 2283500). In outline: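 Endpoint is GCLM transcript level by qRT-PCR, normalized to three housekeeping genes, after 48 h chemical exposure of human HepaRG cells (0.5% DMSO vehicle, top 100 uM, half-log dilutions). Fitting was bidirectional relative to DMSO.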

Read-out in assay [6]: Heat shock 70 kDa protein 1 (HSPA1A), gene 3303
As to the kind of experiment: LTEA_HepaRG_HSPA1A: Life Technologies and Expression Analysis (LTEA) Assay for Heat shock 70 kDa protein 1 (HSPA1A) using HepaRG (AID 2283502). Put shortly: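 Cells were plated and cultured for 48 h, then switched to serum-free induction medium. Chemicals were added at eight half-log concentrations up to 100 uM for 48 h. RNA was then isolated and HSPA1A measured by qRT-PCR with bidirectional curve fitting against DMSO.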

Read-out in assay [7]: Hypoxia-inducible factor 1-alpha (Homo sapiens) (UniProt Q16665)
As to the kind of experiment: LTEA_HepaRG_HIF1A: Life Technologies and Expression Analysis (LTEA) Assay for Hypoxia-inducible factor 1 (HIF1A) Trancription factor using HepaRG (AID 2283503). Put shortly: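 HIF1A transcript level read by qRT-PCR (ACTB, GAPDH, POLR2A normalization) after 48 h chemical exposure of HepaRG cultures. Eight half-log concentrations, top 100 uM, 0.5% DMSO vehicle, duplicates; bidirectional curve fit against DMSO baseline.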

Read-out in assay [8]: 3-Hydroxy-3-Methylglutaryl-CoA Synthase 2 (HMGCS2), HMGCS2 (gene 3158)
In words: LTEA_HepaRG_HMGCS2: Life Technologies and Expression Analysis (LTEA) Assay for 3-Hydroxy-3-Methylglutaryl-CoA Synthase 2 (HMGCS2) using HepaRG (AID 2283504). Put shortly:
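Expression of HMGCS2 in human HepaRG liver cells is measured by qRT-PCR 48 h after dosing (highest 100 uM, half-log series, 0.5% DMSO). Values come from bidirectional concentration-response fitting with DMSO as baseline.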

Read-out in another assay: HGF (gene 3082)
In words: LTEA_HepaRG_HGF: Life Technologies and Expression Analysis (LTEA) Assay for Hepatocyte Growth Facto (HGF) using HepaRG (AID 2283505). Put shortly: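 Gain or loss of HGF mRNA in human HepaRG liver cells after 48 h chemical exposure; eight concentrations up to 100 uM with 0.5% DMSO vehicle, quantified by TaqMan qRT-PCR.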

Read-out in assay [9]: Insulin Like Growth Factor 1 (IGF1), IGF1 (gene 3479)
In words: LTEA_HepaRG_IGF1: Life Technologies and Expression Analysis (LTEA) Assay for Insulin Like Growth Factor 1 (IGF1) using HepaRG (AID 2283506). In outline:
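Cells are thawed, plated and cultured 48 h, then exposed in duplicate to chemical (highest 100 uM, half-log steps, 0.5% DMSO) for another 48 h. Total RNA is analysed by Fluidigm qRT-PCR for IGF1 expression relative to vehicle.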

Read-out in assay [10]: Intercellular Adhesion Molecule 1 (ICAM1), ICAM1 (gene 3383)
As to the kind of experiment: LTEA_HepaRG_ICAM1: Life Technologies and Expression Analysis (LTEA) Assay for Intercellular Adhesion Molecule 1 (ICAM1) using HepaRG (AID 2283507). In outline: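 Gain or loss of transcript in HepaRG hepatic cells is quantified by qRT-PCR after 48 h chemical exposure (up to 100 uM, half-log steps), with DMSO as baseline.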

Read-out in assay [11]: Insulin-like growth factor-binding protein 1 (IGFBP1), IGFBP1 (gene 3484)
As to the kind of experiment: LTEA_HepaRG_IGFBP1: Life Technologies and Expression Analysis (LTEA) Assay for Insulin-like growth factor-binding protein 1 (IGFBP1) using HepaRG (AID 2283508). In outline:
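mRNA induction or loss was quantified by qRT-PCR after 48 h chemical exposure of human HepaRG cells, with 0.5% DMSO as vehicle and baseline. Concentration-response over eight points up to 100 uM.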

Read-out in assay [12]: Interleukin 6 (IL6), IL6 (gene 3569)
As to the kind of experiment: LTEA_HepaRG_IL6: Life Technologies and Expression Analysis (LTEA) Assay for Interleukin 6 (IL6) using HepaRG (AID 2283509). Put shortly:
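Transcript levels, normalized to three housekeeping genes, were quantified by qRT-PCR after 48 h chemical treatment of HepaRG cells. Eight-point half-log series from 100 uM in 0.5% DMSO, duplicates. Fitted both directions against DMSO baseline.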

Read-out in assay [13]: Interleukin 6 Receptor (IL6R), IL6R (gene 3570)
In words: LTEA_HepaRG_IL6R: Life Technologies and Expression Analysis (LTEA) Assay for Interleukin 6 Receptor (IL6R) using HepaRG (AID 2283510).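 As to AC50: differentiated human HepaRG liver cells in serum-free induction medium.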 Put shortly:
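Cells were thawed, plated and cultured 48 h, then medium was changed to serum-free induction medium. Chemicals were added in duplicate (100 uM top, half-log steps, 0.5% DMSO) for 48 h. Lysates were analyzed by qRT-PCR for IL6R expression.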

Read-out in assay [14]: Potassium channel subfamily K member 1 (KCNK1), KCNK1 (gene 3775)
As to the kind of experiment: LTEA_HepaRG_KCNK1: Life Technologies and Expression Analysis (LTEA) Assay for Potassium channel subfamily K member 1 (KCNK1) using HepaRG (AID 2283511). In outline:
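KCNK1 transcript measured by TaqMan qRT-PCR against three housekeeping genes, after HepaRG cells were treated 48 h with eight half-log concentrations (top 100 uM, 0.5% DMSO). Curves fitted bidirectionally relative to vehicle.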

Read-out in assay [15]: Keratin 19 (KRT19), KRT19 (gene 3880)
In words: LTEA_HepaRG_KRT19: Life Technologies and Expression Analysis (LTEA) Assay for Keratin 19 (KRT19) using HepaRG (AID 2283512). Put shortly: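 Gene-expression endpoint in the human liver line HepaRG after 48 h exposure to up to 100 uM test chemical with 0.5% DMSO vehicle; KRT19 mRNA by qRT-PCR, analyzed bidirectionally versus DMSO.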

Read-out in assay [16]: JUN Transcription Factor, JUN (gene 3725)
As to the kind of experiment: LTEA_HepaRG_JUN: Life Technologies and Expression Analysis (LTEA) Assay for JUN Transcription Factor using HepaRG (AID 2283513). Put shortly:
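Read-out is JUN transcript level by TaqMan qRT-PCR, normalized to ACTB, GAPDH and POLR2A, after 48 h chemical treatment of HepaRG cells. Concentration-response spanned eight half-log points up to 100 uM in 0.5% DMSO.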

Read-out in assay [17]: Glutathione S-transferase M3 (GSTM3), GSTM3 (gene 2947)
In words: LTEA_HepaRG_GSTM3: Life Technologies and Expression Analysis (LTEA) Assay for Glutathione S-transferase M3 (GSTM3) using HepaRG (AID 2283501). Put shortly:
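Changes in GSTM3 expression, an oxidative-stress marker, were scored by bidirectional curve fitting against 0.5% DMSO vehicle. Human HepaRG cultures received chemicals for 48 h in duplicate, highest concentration 100 uM with half-log dilutions.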

Structures are written as SMILES. Calls of active or inactive are those of the source. The calls were made as follows: active = hit-call score of the fitted dose curve at least 0.9, where 1 is the maximum; inactive = score below 0.9.

Broadly, the AC50 is the concentration at which the activity in the assay is half-maximal.

Chain of Hypoxia-inducible factor 1-alpha (Homo sapiens) (Q16665 whole entry, looked up): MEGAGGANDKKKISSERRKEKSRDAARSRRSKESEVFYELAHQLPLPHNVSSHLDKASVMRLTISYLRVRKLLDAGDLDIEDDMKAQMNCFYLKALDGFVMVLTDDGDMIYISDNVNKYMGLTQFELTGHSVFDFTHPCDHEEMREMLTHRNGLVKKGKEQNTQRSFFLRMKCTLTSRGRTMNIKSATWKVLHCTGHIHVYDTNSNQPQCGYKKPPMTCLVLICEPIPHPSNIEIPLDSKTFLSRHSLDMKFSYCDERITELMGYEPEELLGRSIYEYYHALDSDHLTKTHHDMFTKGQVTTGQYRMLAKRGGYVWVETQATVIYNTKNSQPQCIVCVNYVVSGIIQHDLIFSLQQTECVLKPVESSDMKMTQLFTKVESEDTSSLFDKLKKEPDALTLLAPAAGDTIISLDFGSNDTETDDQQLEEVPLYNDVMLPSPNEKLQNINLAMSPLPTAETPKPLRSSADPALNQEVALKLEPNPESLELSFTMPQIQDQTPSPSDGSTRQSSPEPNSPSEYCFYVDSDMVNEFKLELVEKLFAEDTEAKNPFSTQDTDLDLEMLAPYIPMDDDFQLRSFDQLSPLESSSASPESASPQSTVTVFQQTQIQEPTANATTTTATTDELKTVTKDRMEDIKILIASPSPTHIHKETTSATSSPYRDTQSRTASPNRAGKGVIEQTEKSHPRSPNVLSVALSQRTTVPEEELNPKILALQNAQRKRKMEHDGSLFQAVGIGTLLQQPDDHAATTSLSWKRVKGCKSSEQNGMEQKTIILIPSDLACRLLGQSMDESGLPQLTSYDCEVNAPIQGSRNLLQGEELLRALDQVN

Consider `CCCCOC(=O)C(C)Oc1ccc(Oc2ccc(C(F)(F)F)cn2)cc1` (stereo not drawn), for which the compound was classed as inactive in assay [1], in assay [2], in assay [3], in assay [4], in assay [5] and in [6]. Further, the compound was called inactive (in assay [7]; in assay [8]; in the assay with HGF (gene 3082); in [9]; in [10]; in assay [11]). Further, the result in [12], in assay [13], in assay [14], in assay [15] and in assay [16] was inactive.
As for `C#C[C@]1(O)CC[C@H]2[C@@H]3CCC4=CC(=O)CC[C@@H]4[C@H]3CC[C@@]21CC`, the AC50 in assay [1] is 0.056 µM (active); in assay [12], 0.0379 µM (active). The compound was classed as inactive in [2], in assay [3], in [4], in [5], in [6] and in assay [7]. In addition, the result (in assay [8]; with HGF (gene 3082); in assay [9]; in assay [10]; in assay [11]; in assay [13]) was inactive. In addition, the compound was called inactive in assay [15] and in [16].
For `CCOC(=O)c1ccc(O)cc1`, the outcome in assay [1], in assay [2], in [3], in [4], in assay [5] and in assay [6] was inactive. The result (in [7]; in assay [8]; with HGF (gene 3082); in assay [9]; in assay [10]; in assay [11]) was inactive. In addition, the compound was called inactive in assay [12], in assay [13], in assay [14], in [15] and in assay [16].
As for `CC(=O)[C@H]1CC[C@H]2[C@@H]3CCC4=CC(=O)CC[C@]4(C)[C@H]3CC[C@]12C`, the concentration at half-maximal activity (AC50) was 26.8 µM (active) in assay [1]; 34.5 µM (active) in assay [2]; 91.1 µM (active) in [3]; 23 µM (active) in assay [4]; 70.2 µM (active) in [6]; 29.2 µM (active) in assay [8]. Moreover, the AC50 in the assay with HGF (gene 3082) was 85.4 µM (active); in [9], 32.4 µM (active); in assay [10] it was 33.3 µM (active); in assay [11], 27.4 µM (active); in assay [12], 83.5 µM (active); in [13] it was 50 µM (active). The AC50 in assay [14] was 56.6 µM (active); in assay [15], 50 µM (active); in assay [16], 50 µM (active). In assay [5], the result was inactive.
Consider `CCCN(CCC)C(=O)SCC`, for which the call in [1], in [2], in [3], in assay [4], in [5] and in assay [6] was inactive. Besides, the result (in [7]; in [8]; with HGF (gene 3082); in [9]; in assay [10]; in [11]) was inactive. Besides, the compound was classed as inactive in assay [12], in assay [13], in assay [14], in [15] and in [16].
As to `COC(=O)CSc1cc(N=c2sc(=O)n3n2CCCC3)c(F)cc1Cl`, the result in assay [1], in assay [2], in assay [3], in [4], in [5] and in [17] was inactive. The outcome (in assay [6]; in assay [7]; in assay [8]; with HGF (gene 3082); in assay [9]; in assay [10]) was inactive. In addition, the result in assay [11], in assay [12], in [13], in assay [14], in assay [15] and in assay [16] was inactive.
For the compound `CCNc1nc(N)nc(Cl)n1`, the compound was called inactive in assay [1], in assay [2], in assay [3], in assay [4], in assay [5] and in assay [6]. Further, the result (in [7]; in [8]; with HGF (gene 3082); in [9]; in assay [10]; in assay [11]) was inactive. Further, the result in assay [12], in assay [13], in assay [14], in [15] and in assay [16] was inactive.

The record behind these values is PubChem BioAssay (EPA / NIEHS).
